One assay has as its target Albumin (Bos taurus) (UniProt P02769). Nature of the assay: compounds binding labelled BSA control protein – biochemical, small-molecule microarray, Alexa647 label, 635/667 nm fluorescence, artefact control for SMM control protein annotation, profiling panel (AID 1118).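 Note: score merges 667 nm emission intensity and signal-to-noise per printed compound spot.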 Conditions: BSA-A647 binding, fluorescence 635 nm, higher = more signal.
A short description of assay [1]: probe aXIP binding to arrayed compounds – biochemical, NeuroSMM set, 635/667 nm fluorescence, primary screen (AID 1119).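 Note: probe is the protein aXip251-270 applied at 1 µg/mL to compound-printed slides; binding of probe to printed compounds measured as 667 nm fluorescence plus signal to noise.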 The note with it: small-molecule microarray, higher = more signal, called active from +8 up or from −8 down.
Assay [2] in a line: probe aNOTCH3 binding on compound microarray – biochemical, small-molecule microarray, 635/667 nm fluorescence, primary screen (AID 1120).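 Note: probe is a biotin-tagged antibody raised against NOTCH3 rather than NOTCH3 protein; score merges spot fluorescence near 667 nm with spot signal to noise.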 Conditions: higher = more signal.
A short description of assay [3]: probe aNOTCH2 binding on compound microarray – biochemical, small-molecule microarray, 635/667 nm fluorescence, primary screen (AID 1121).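 Note: score merges feature fluorescence read at 667 nm with its signal to noise.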 The note with it: higher = more signal.
For assay [4], the target named is Carbonic anhydrase 2 (Homo sapiens) (UniProt P00918). Nature of the assay: compounds binding carbonic anhydrase 2 – biochemical, small-molecule microarray, Alexa647-labelled CAII, profiling panel (AID 1122). Conditions: CAII-A647 binding fluorescence, higher = more signal.
A short description of assay [5]: COS7 lysate on small-molecule microarray, probe aHis, 635 nm (AID 1123).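 Note: z-score combines 667nm fluorescence intensity with signal-to-noise per printed compound spot.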 Conditions: COS7 cell lysate, fluorescence, higher = more signal.
Assay [6] can be described thus: probe aLAP1 signal on lysate-treated microarray – cell lysate, small-molecule microarray, COS7 lysate, primary screen (AID 1124).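 Note: lysate comes from COS7 cells expressing LAP1 and is applied at 0.3 µg/mL; score merges spot fluorescence near 667 nm with signal-to-noise over triplicate slides.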 The note with it: probe aLAP1, fluorescence, higher = more signal.
The subject of another assay is Sam68 (KHDRBS1). In words: compounds binding KHDRBS1 protein – biochemical, small-molecule microarray, 635 nm fluorescence, primary screen (AID 1125).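 Note: score merges 667 nm channel intensity with signal to noise over triplicate slides.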 The note with it: higher = more signal.
For assay [7], the system named is Chordin-like protein 2 (CHRDL2). Nature of the assay: compounds binding chordin-like 2 – biochemical, small-molecule microarray, 635 nm fluorescence, primary screen (AID 1126).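 Note: printed compound slides probed with Chrdl2 protein at 4 µg/mL for 1 h at 4 C; score merges 667 nm emission intensity with signal to noise over three replicate slides.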 Conditions: fluorescence 635 nm, higher = more signal.
Assay [8] addresses Concanavalin-A (Canavalia ensiformis) (UniProt P02866). Nature of the assay: compounds binding concanavalin A lectin – biochemical, small-molecule microarray, Alexa647 label, 635 nm, artefact control for SMM control protein annotation, primary screen (AID 1127).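 Note: z combines 667 nm emission intensity with signal-to-noise across three replicate slides.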 The note with it: ConA-A647 binding fluorescence, higher = more signal.
The nature of assay [9]: compounds binding Alexa647 anti-His antibody – biochemical, small-molecule microarray, 635 nm fluorescence, artefact control for SMM control protein annotation, primary screen (AID 1128).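 Note: score merges feature fluorescence with signal-to-noise for each printed compound spot.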 The note with it: higher = more signal.
The subject of assay [10] is Human papillomavirus type 1a E7 protein (residues 1-88). Nature of the assay: HPV1a E7 small-molecule binders, primary screen, biochemical, small-molecule microarray, residues 1-88, 635 nm (AID 1129). The note with it: small-molecule microarray binding, fluorescence 635 nm; higher = more signal.
The target in assay [11] is Focal adhesion kinase 1 (Homo sapiens) (UniProt Q05397). In words: PTK2 protein binding on printed compound slides – biochemical, small-molecule microarray, 635/667 nm fluorescence, BSA, DTT, primary screen (AID 1130).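 Note: composite of spot emission at 667 nm and signal to noise over triplicate slides.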 Conditions: 635 nm fluorescence, higher = more signal.
Focal adhesion kinase 1 (Homo sapiens), sequence (Q05397 whole entry, looked up): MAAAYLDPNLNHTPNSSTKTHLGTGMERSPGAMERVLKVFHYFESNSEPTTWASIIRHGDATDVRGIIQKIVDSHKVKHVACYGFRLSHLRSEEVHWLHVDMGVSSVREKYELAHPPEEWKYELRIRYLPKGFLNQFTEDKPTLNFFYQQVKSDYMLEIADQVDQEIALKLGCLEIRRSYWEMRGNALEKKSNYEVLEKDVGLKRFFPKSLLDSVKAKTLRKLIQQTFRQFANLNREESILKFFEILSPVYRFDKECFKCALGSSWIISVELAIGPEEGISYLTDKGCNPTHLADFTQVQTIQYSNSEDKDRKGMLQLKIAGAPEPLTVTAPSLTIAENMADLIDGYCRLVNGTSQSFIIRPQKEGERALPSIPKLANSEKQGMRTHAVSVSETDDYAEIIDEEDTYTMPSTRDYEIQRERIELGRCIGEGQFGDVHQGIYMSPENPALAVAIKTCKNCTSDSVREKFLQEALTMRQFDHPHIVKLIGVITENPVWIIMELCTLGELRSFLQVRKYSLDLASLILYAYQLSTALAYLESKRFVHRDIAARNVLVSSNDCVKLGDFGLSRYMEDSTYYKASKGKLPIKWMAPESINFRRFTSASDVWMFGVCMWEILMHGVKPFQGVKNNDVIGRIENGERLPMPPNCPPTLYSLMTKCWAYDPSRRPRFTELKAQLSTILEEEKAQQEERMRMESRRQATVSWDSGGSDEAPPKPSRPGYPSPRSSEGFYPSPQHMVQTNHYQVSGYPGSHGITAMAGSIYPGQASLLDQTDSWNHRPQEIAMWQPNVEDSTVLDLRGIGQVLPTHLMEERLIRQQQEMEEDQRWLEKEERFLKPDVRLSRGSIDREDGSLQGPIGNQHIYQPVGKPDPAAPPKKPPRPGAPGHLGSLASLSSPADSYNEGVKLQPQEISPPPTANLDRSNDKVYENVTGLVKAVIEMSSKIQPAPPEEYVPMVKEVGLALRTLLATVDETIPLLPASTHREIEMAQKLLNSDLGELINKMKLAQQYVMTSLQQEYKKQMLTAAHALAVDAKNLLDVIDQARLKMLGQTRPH
Assay [12] concerns Fibrinogen (Alexa647-labelled). Nature of the assay: Alexa647-fibrinogen binding to printed small molecules – biochemical, small-molecule microarray, 635/667 nm fluorescence, artefact control for SMM control-protein annotation, profiling panel (AID 1131).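 Note: z-score merges 667 nm fluorescence with per-spot signal-to-noise over triplicate slides.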 Conditions: fibrinogen-A647 binding fluorescence, higher = more signal.
The target of assay [13] is Follistatin (Homo sapiens) (UniProt P19883). In words: FST protein binding to printed compounds – biochemical, small-molecule microarray, 635/667 nm fluorescence, primary screen (AID 1132). The note with it: 635 nm fluorescence, higher = more signal.
Follistatin (Homo sapiens), sequence (P19883 whole entry, looked up): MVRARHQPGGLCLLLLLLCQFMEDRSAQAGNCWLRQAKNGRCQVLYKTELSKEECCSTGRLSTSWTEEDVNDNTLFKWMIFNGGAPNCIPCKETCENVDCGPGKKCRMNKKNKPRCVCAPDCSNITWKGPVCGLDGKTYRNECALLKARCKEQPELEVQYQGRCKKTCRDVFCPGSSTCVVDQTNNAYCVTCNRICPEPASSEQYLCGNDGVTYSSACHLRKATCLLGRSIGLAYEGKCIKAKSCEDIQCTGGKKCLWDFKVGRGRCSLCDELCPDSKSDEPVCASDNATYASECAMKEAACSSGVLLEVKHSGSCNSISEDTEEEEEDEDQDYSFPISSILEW
Assay [14] addresses Fibroblast growth factor 2 (Homo sapiens) (UniProt P09038). Nature of the assay: basic fibroblast growth factor binding to printed compounds – biochemical, small-molecule microarray, 635/667 nm fluorescence, primary screen (AID 1133). Conditions: FGF2, fluorescence 635/667, higher = more signal.
Assay [15] can be described thus: JC-1 mitochondrial potential readout, lung cancer cells – cell-based, A549, JC-1 fluorescence, basal, 24 h, 100 nL, profiling panel (AID 1138).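 Note: A549 lung adenocarcinoma cells under basal conditions with no added stimulus; test concentration not given here.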 The note with it: higher = more signal.
The test system of another assay is Lefty1. In words: Lefty1 protein binding to printed compounds – biochemical, small-molecule microarray, 635/667 nm fluorescence, primary screen (AID 1139). Conditions: fluorescence 635/667, higher = more signal.
In assay [16] the test system is wheat germ agglutinin (Triticum aestivum), Alexa647-labelled. In words: Alexa647-WGA lectin binding to printed small molecules – biochemical, small-molecule microarray, 635/667 nm fluorescence, artefact control for SMM control-protein annotation, profiling panel (AID 1140).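 Note: score merges 667 nm feature emission with signal to noise over triplicate slides.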 The note with it: WGA-A647 binding, 635 nm fluorescence, higher = more signal.
The target of assay [17] is Luciferin 4-monooxygenase (Photinus pyralis) (UniProt P08659). Nature of the assay: inhibition of purified Photinus pyralis luciferase – biochemical, luminescence, purified enzyme, 2006 set, primary screen (AID 1141).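 Note: cell-free assay with purified firefly luciferase at 100 ng per well in PBS; test concentration not given here.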 Conditions: purified firefly luciferase, SteadyGlo luminescence, 30 min; higher = more signal, called active from +8 up or from −8 down.
Luciferin 4-monooxygenase (Photinus pyralis), sequence (P08659 whole entry, looked up): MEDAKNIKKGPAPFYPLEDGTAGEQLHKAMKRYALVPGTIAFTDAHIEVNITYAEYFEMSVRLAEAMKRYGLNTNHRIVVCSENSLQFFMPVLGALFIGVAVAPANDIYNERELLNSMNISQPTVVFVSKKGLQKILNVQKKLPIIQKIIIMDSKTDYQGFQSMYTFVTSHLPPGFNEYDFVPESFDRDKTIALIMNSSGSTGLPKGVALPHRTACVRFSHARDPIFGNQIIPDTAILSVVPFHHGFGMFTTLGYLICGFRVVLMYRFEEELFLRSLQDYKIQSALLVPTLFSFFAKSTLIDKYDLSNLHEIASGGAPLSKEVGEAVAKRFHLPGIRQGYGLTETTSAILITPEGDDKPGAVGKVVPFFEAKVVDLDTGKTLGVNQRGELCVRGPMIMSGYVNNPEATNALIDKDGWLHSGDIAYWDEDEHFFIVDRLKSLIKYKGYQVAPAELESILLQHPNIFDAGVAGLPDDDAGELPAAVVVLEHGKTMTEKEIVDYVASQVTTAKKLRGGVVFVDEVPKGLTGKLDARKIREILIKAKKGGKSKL

Active and inactive are the calls of the source.

Concanavalin-A (Canavalia ensiformis), sequence (P02866 whole entry, looked up): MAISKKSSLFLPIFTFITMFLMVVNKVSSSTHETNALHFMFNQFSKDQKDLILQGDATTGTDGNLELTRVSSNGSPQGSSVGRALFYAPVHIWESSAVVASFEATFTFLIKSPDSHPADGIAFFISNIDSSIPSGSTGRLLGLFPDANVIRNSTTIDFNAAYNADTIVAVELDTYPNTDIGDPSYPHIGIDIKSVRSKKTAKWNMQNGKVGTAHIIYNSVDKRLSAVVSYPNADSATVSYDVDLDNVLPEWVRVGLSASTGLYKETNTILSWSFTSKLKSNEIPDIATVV
Fibroblast growth factor 2 (Homo sapiens), sequence (P09038 whole entry, looked up): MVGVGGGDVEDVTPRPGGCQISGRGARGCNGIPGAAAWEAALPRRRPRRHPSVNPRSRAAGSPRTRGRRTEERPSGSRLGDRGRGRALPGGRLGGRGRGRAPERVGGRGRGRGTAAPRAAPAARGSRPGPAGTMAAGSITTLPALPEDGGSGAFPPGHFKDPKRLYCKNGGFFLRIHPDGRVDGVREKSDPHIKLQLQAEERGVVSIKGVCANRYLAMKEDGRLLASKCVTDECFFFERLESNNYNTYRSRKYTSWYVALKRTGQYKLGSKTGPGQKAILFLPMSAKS
Albumin (Bos taurus), sequence (P02769 whole entry, looked up): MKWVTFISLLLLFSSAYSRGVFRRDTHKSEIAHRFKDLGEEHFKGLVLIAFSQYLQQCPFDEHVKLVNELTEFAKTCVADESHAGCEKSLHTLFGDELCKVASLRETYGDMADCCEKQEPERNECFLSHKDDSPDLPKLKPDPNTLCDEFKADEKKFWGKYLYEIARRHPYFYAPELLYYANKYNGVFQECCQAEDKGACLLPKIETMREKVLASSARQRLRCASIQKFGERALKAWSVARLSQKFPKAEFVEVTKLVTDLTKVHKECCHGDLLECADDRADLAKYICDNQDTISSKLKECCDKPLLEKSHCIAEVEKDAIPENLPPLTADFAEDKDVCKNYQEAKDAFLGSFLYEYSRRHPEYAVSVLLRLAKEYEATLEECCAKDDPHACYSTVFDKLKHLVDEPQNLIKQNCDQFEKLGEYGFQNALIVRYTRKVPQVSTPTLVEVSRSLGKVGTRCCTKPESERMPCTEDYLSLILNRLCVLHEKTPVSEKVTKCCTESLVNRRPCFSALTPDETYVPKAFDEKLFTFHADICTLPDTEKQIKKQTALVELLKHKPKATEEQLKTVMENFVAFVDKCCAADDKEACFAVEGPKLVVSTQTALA

With `C=CC[C@@]12N=C(c3ccc(OCCCO)cc3)O[C@@H]1c1ccccc1CN(Cc1ccccc1)C2=O`, the composite z-score with Albumin (Bos taurus) was 0.127; in assay [2], 0.0242; in assay [3] it was -0.053; in [4], 0.496; in assay [5], 1.96; in assay [6] it was 0.377. Also, the composite z-score with Sam68 (KHDRBS1) came to 1.29; in assay [7] it was 0.213; in assay [8] it was 1.02; in [9], 2.93; in [10], 1.18; in assay [11], 1.05. Further, the composite z-score in assay [12] was found to be 0.639; in assay [13] it was 1.33; in assay [14] it was 0.761; in the assay on Lefty1 it was 0.239; in [16], 0.65. Further, in assay [1], the composite Z-score is 0.999 (inactive). Further, the values for the z-score in assay [15] and in [17] were -0.309 and -1.79 (inactive), respectively.

In the case of `O=C1C[C@@](C(=O)NC2CC2)(c2ccc([N+](=O)[O-])cc2)[C@@H](c2ccc(CO)cc2I)N1CC12CC3CC(CC(C3)C1)C2`, the composite z-score with Albumin (Bos taurus) is -0.344; in assay [2], 0.0538; in assay [3] it was -0.19; in assay [4], 0.473; in [5] it was 1.64; in assay [6], 2.12. For the same compound, the composite z-score in the assay on Sam68 (KHDRBS1) was 1.12; in assay [7] it was 0.224; in [8], 1.1; in assay [9], -0.317; in assay [10], 1.18; in [11], 0.32. Further, the composite z-score in [12] was 0.751; in assay [13], 1.07; in [14], 0.718; in the assay with Lefty1, 1.15; in assay [16], 0.793. The composite Z-score in [1] is 0.381 (inactive). Also, the z-score in [15] was -0.558; in assay [17], -0.318 (inactive).

For the compound `CC(C)NC(=O)[C@@]1(Cc2ccccc2I)c2ccccc2C(=O)N(C2CCCCC2)[C@H]1c1ccc(CO)cc1`, the composite z-score with Albumin (Bos taurus) amounted to 0.965; in [2], 0.233; in assay [3], 0.076; in assay [4], 0.312; in [5], 2.55; in assay [6], 0.429. In addition, the composite z-score in the assay on Sam68 (KHDRBS1) was 1.31; in assay [7] it was 0.127; in assay [8], 1.1; in assay [9], 2.52; in assay [10], 1.24; in assay [11], 0.628. Further, the composite z-score was determined as 0.991 in assay [12]; 1.17 in assay [13]; 0.148 in assay [14]; 0.227 in the assay with Lefty1; 0.916 in assay [16]. Also, the composite Z-score in assay [1] is 0.256 (inactive). Besides, the z-score in [15] is -0.105; in [17] it was 0.95 (inactive).

Take `CCOC(=O)C1=CC[C@@H](c2ccc(-c3ccc(OCc4ccccc4)cc3)c(OC)c2)N(S(=O)(=O)c2ccc(C)cc2)[C@H]1c1ccccc1`: the composite z-score was 0.713 with Albumin (Bos taurus); 0.349 in assay [2]; -0.146 in assay [3]; 0.469 in assay [4]; 1.64 in assay [5]; 0.87 in assay [6]. In addition, the composite z-score is 1.24 in the assay on Sam68 (KHDRBS1); 0.0693 in [7]; 1.13 in assay [8]; 1.07 in [9]; 1.2 in [10]; -0.0822 in [11]. Moreover, the composite z-score is 0.978 in assay [12]; 1.2 in assay [13]; 0.275 in assay [14]; 0.329 in the assay with Lefty1; 1.05 in [16]. Moreover, the composite Z-score in [1] was 1.53 (inactive). For the same compound, the z-score in assay [15] is 1.63; in assay [17], -3.26 (inactive).

As to `CC(C)N1CC=CC23O[C@@H]4/C=C\CCCOC(=O)C4[C@H]2C(=O)N(CCCCCO)[C@@H]3C1=O` (stereo not given in full), the composite z-score in the assay with Albumin (Bos taurus) was -1.71; in assay [2], -0.448; in assay [3] it was -0.169; in assay [4] it was 0.945; in [5], -0.0414; in assay [6], 0.64. Moreover, the composite z-score in the assay with Sam68 (KHDRBS1) was -1.74; in assay [7] it was -1.9; in assay [8], -1.26; in [9] it was -2.21; in assay [10], -1.79; in [11], -0.925. For the same compound, the composite z-score in assay [12] was -3.13; in assay [13], -1.15; in assay [14], -1.03; in the assay on Lefty1, -1.52; in assay [16], -1.78. In [1], the composite Z-score was -0.0102 (inactive). Further, the z-score is 3.68 in [15] and -1.32 (inactive) in assay [17].

(Values after PubChem BioAssay.)
